KB-V1 MDR tox: qHTS assay for MDR1-selective chemotherapeutics: Primary screen using the drug-selected MDR subline cells KB-V1 | KB-V1 MDR cells viability, CellTiter-Glo, 72 h | Potency, µM (highest dose often 46.1 µM), actives largely listed as cytotoxic | actives 3.4% (n = 400,000) | AID 1347076, 2019; further: nearly all actives have a fitted effect of over 60% in size
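KB-V1 MDR subline cells in DMEM (phenol-red free, 10% FBS) exposed to compounds in qHTS concentration series for 72 h at 37 degrees C. Viability read by CellTiter-Glo luminescence; concentration-effect curves fitted after normalization and correction.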
HT1080 IDH1KD tx: qHTS for induction of synthetic lethality in tumor cells producing 2HG: qHTS for the HT-1080-IDH1KD cell line. HT-1080 IDH1 knockdown viability, ATP luminescence, 48 h. Potency, µM (series often up to 46.1 µM), usual class: cytotoxic. actives 2% (n = 360,000). AID 686971, 2013
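HT-1080-IDH1KD cells (IDH1 knocked down), 750/well in RPMI with 5% FBS, treated with compound 48 h at 37 degrees C. Viability by CellTiter-Glo luminescence, normalised to DMSO and no-cell wells; concentration-response curves classed.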
HT1080NT lethal: qHTS for induction of synthetic lethality in tumor cells producing 2HG: qHTS for the HT-1080-NT fibrosarcoma cell line. AID 686970, 2013. Potency, µM (highest dose often 46.1 µM), actives largely listed as cytotoxic. actives 1.6% (n = 360,000). HT-1080-NT fibrosarcoma viability, CellTiter-Glo ATP luminescence, 48 h;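 further: NT is the 2HG producing partner of a matched IDH1 knockdown line; nearly all actives have a fitted effect of over 55% in size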
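750 cells/well, RPMI + 5% FBS; 2 h settle, compound pin-transfer, 48 h at 37 degrees C. CellTiter-Glo 10 min RT, luminescence. Normalized to DMSO and media-only wells.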
MCF10A rerep: A quantitative high throughput screen for small molecules that induce DNA re-replication in MCF 10a normal breast cells; MCF 10A DNA re-replication, Hoechst nuclear intensity, 48 h; Potency, µM (titrated, usually from 46.1 µM), usual class: activators; actives 2.9% (n = 350,000); AID 624296, 2012; further: nearly all actives have a fitted effect of over 50% in size
SW480 rereplic: A quantitative high throughput screen for small molecules that induce DNA re-replication in SW480 colon adenocarcinoma cells; actives 1.8% (n = 340,000); AID 624297, 2012; SW480 DNA re-replication, Hoechst DNA content imaging, 48 h; Potency, µM (titrated, usually from 46.1 µM), actives largely listed as activators; further: nearly all actives have a fitted effect of over 55% in size
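Treated cells incubate 48 hr (37 C, 5% CO2), are stained 40 min with Hoechst, and nuclear fluorescence is enumerated; a rise in nuclei with high DNA signal marks re-replication.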
KB-3-1 cytotox: qHTS assay for MDR1-selective chemotherapeutics: Primary screen using the parental adenocarcinoma cell KB-3-1 | KB-3-1 viability, CellTiter-Glo ATP luminescence, 72 h | Potency, µM (top dose mostly 46.1 µM), actives largely listed as cytotoxic | actives 1.4% (n = 400,000); further: nearly all actives have a fitted effect of over 60% in size
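Cytotoxicity measured as CellTiter-Glo luminescence after 72 h at 37 C. Compound titrations were pinned onto drug-naive KB-3-1 parental adenocarcinoma cells grown in DMEM with 10% FBS, and normalized data fitted to concentration-response curves.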
Numbers stand for hits; n = inactive; u = inconclusive; x = no result given; [ ] = remark or other dose. Only some compounds are listed: those with a hit (about 8% of all), similar ones and a draw of the others. The call rests on the fitted dose curve; in most records, active means well fitted curve in the direction sought with a large enough effect; inconclusive means small, poorly fitted or top-dose-only effect, or another doubt; inactive means no such curve, though single readings can be large; an effect the other way counts as inactive or inconclusive.

SMILES	KB-V1 MDR tox	HT1080 IDH1KD tx	HT1080NT lethal	MCF10A rerep	SW480 rereplic	KB-3-1 cytotox
O=Cc1sc(=O)n(Cc2cccc(C(=O)O)c2)c1Cl	n	n	n	29.1µM	n	n
O=C(Nc1ccc(Cl)cc1)Nc1nnc(CSCc2ccccc2)s1	21µM	n	n	n	n	n
O=P(COc1ccccc1)(c1ccccc1)c1ccccc1	15µM	n	n	n	n	n
C/C(=N\NC(=O)C1CC1)c1ccc(OC(F)F)cc1	13µM	n	n	n	n	u
COc1ccc(C(=O)c2ccccc2CN2C(=O)c3ccccc3C2=O)cc1	16.4µM	n	n	n	n	n
COC(=O)c1cc(CSc2nc3ccccc3[nH]2)oc1C	2.9µM	n	n	n	n	21µM
Cn1c2ccccc2c2ncn(CCCN3CCOCC3)c(=O)c21	n	n	n	n	n	n
CCOC(=O)C1CCN(C(=O)c2nn(-c3ccc(C)cc3)c(=O)n(C)c2=O)CC1	n	x	x	x	x	n
CC(C)CCOc1cccc(OCC(=O)Nc2ccncc2)c1	2.91µM	u	u	u	n	u
CCN(CC)c1ccc(NC(=O)c2ccccc2F)cc1	u	16.4µM	u	u	18.4µM	16.4µM
O=S(=O)(Nc1cccc(-n2cnnn2)c1)c1cc(Br)ccc1Br	5.8µM	n	n	n	n	n
CCOc1ccccc1N1CCN(Cc2ccc(OC)c(OC)c2OC)CC1	18µM	n	n	n	n	n
CCCCCCCCCCCC(CC1OC(=O)C1CCCCCC)OC(=O)C(CC(C)C)NC=O (stereo not given)	x	x	x	5.3µM	n	x
Cc1csc(=O)n1CC(=O)OCC(=O)c1c(N)n(CC(C)C)c(=O)n(C)c1=O	n	n	n	u	6.5µM	n
CCc1ccccc1NC(=O)Cc1c(C(=O)O)[nH]c2ccc(Cl)cc12	n	x	x	x	x	n
CC(C)(C)NCC(=Cc1ccccc1)C(=O)c1ccccc1	u	5.8µM	6.5µM	1.8µM	5.2µM	5.2µM
CC(C)CCN1C(=O)c2cccc3c(N)ccc(c23)C1=O	n	n	n	15µM	23µM	n
Clc1nc(Cl)c2ncn(-c3ccccc3)c2n1	u	n	n	u	u	18µM
COC(=O)c1cc(=O)n(-c2ccc(F)cc2)c(=Nc2ccc(F)cc2)s1	u	u	u	5.17µM	u	u
COc1cccc(Nc2nc(C(N)Cc3ccc(Cl)cc3)cs2)n1 (stereo not given)	n	16µM	23µM	x	x	n
CN(C)c1ccc(/C=C/c2ccnc3c(Cl)cccc23)cc1	u	x	x	x	x	16µM
CCCCNC(=S)NNC(=O)CCn1nc(C)c(Br)c1C	n	1.12µM	0.891µM	n	8.2µM	n
Cc1cc(C)n2nc(CNC(=O)c3cccc(Cl)c3)nc2n1	n	x	x	x	x	n
CCOc1ccc(NC(=O)CN(C)C(=O)c2ccc(COc3ccccc3)o2)cc1OCC	n	n	n	n	n	n
O=C(c1ccc([N+](=O)[O-])cc1)N1c2ncnn2C2(CCCCC2)[C@@H]2CCCC[C@@H]21	n	x	x	x	x	n

From PubChem BioAssay
